According to PubChem BioAssay (NCATS):
Inconclusive results are not listed. The source made the active and inactive calls. The call rests on the fitted dose curve; in most records, active means well fitted inhibition curve with a large enough effect; inconclusive means small, poorly fitted or top-dose-only effect; inactive means flat fitted curve, though single readings scatter.

These compounds were tested on HACAT (assay: qHTS assay to identify novel small-molecules to repurpose for Merkel cell carcinoma treatment (AID 1296009; further: nearly all actives have a fitted effect of over 60% in size)). Details: MCC and control cell lines, CellTiter-Glo viability, 72 h; at 44.8 µM (top of the series) unless noted.
Method in brief: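 Cell viability, measured as CellTiter-Glo luminescence, was normalized between DMSO and no-cell wells. The cells had been exposed to 8- or 11-point compound dilutions for 72 hr at 37 degree celsius.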

Question: For `CCCCCCCOc1cc2c(cc1/C(C)=C/c1ccc(C(=O)O)cc1)C(C)(C)CCS2(=O)=O`, which outcome is on record?
Answer: The outcome was “inactive”.

Question: With `CC(C)=C[C@@H]1[C@H](CO[C@@H]2O[C@H](CO)[C@@H](O)[C@H](O)[C@H]2O)C1(C)C` as the compound, how does the outcome read?
Answer: The outcome was “inactive”.

Question: Which outcome does the source give for `O=C(Nc1nc2ccc([N+](=O)[O-])cc2s1)C1CCCCC1` here?
Answer: The outcome was “inactive”.
